Statin myotox sup = suppressors of statin myotoxicity in C2C12 myotubes, primary screen, cell-based, single point, plate reader | C2C12 myotubes + simvastatin, ATP luminescence, 48 h; scaled: DMSO 0, geranylgeraniol control 100 | rescue of ATP level, % at 7.49 µM | hit rate 0.78% among 330,000;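 active means mean ATP rescue above about 67%, or every replicate alone reaching that limit, limit read from the data, passing the limit was not always enough; inconclusive means no clear call, values can overlap the other calls; inactive means mean under the limit and some replicate under it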;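 further: myotubes were challenged with 10 µM simvastatin during compound exposure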
DENV2 CPE = inhibitors of DENV2 cytopathic effect, primary screen, cell-based, plate reader, single concentration | DENV2-infected cells, cytopathic effect rescue | CPE inhibition, % at 9.99 µM | hit rate 1.7% among 350,000 | AID 651640, 2012; in the data active means CPE inhibition above about 20%, passing the limit was not always enough; inconclusive means no clear call, values can overlap the other calls; tested in BHK-21 cells
miR-122 sensor = miR-122 Renilla sensor signal increase in Huh7, primary screen, miR-122 inhibitor project, cell-based, single point, plate reader | activation (reporter increase), % at 12.5 µM | hit rate 0.3% among 340,000 | Huh7 miR-122 Renilla luciferase sensor, 48 h; neutral wells = 0, positive control = 100;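 active means mean replicate activation score at least 90 and every replicate individually at or above 90; inconclusive means only one of the two criteria met; inactive means neither criterion met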;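 further: higher luciferase means less miR-122 activity so hits act as miR-122 inhibitors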
PvdQ inh = P. aeruginosa PvdQ acylase inhibitors, primary screen, biochemical, fluorescence, plate reader and imaging, single point | PvdQ acylase [Pseudomonas aeruginosa LESB58] | purified PvdQ acylase | inhibition, % at 10 µM | hit rate 0.063% among 340,000; in the data active means inhibition above about 30%, passing the limit was not always enough; inconclusive means no clear call, values can overlap the other calls
PGC1a acetyl inh = inhibitors of PGC1a acetylation signal, primary screen, cell-based, U2OS, AlphaScreen, inhibitor mode | AlphaScreen anti-acetyl-lysine; with virally co-expressed GCN5 acetyltransferase | inhibition, % at 15.6 µM | hit rate 0.17% among 350,000;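 active means every replicate shows inhibition of at least 40%; inconclusive means mean inhibition at least 40% but some replicate below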
Numbers stand for hits; 0 = inactive; ? = inconclusive; - = no result shown; ! = repeats disagree. This is a sample that favours compounds with a hit; in the whole collection about 2.2% have one here.

SMILES | Statin myotox sup | DENV2 CPE | miR-122 sensor | PvdQ inh | PGC1a acetyl inh
COc1ccc(N(CC(=O)Nc2cc(C)on2)S(=O)(=O)c2cc(C)ccc2C)cc1 | 0 | - | 232.0 | 0 | -
CC(=O)N1CCCc2cc(S(=O)(=O)Nc3ccc4c(c3)OCO4)ccc21 | 0 | - | 268 | 0 | 0
Cc1cc(C)n(-c2nc3ccccc3c(=O)n2OCCOc2ccccc2)n1 | 99 | - | 0 | 0 | 0
CN1CCN(C2=Cc3ccc(Cl)cc3Sc3ccc(F)cc32)CC1 | - | - | 0 | 0 | 0
CC(C)C[C@@H](CO)N(Cc1ccccc1)S(=O)(=O)N(Cc1ccccc1)[C@@H](CO)CC(C)C | 0 | - | 0 | 0 | 0
Nc1ncc([N+](=O)[O-])c(N2CCCCCC2)n1 | 0 | 0 | 0 | 0 | 53
O=C(c1ccccc1)N1CC[C@H]2[C@H](CO)Nc3ccc(C#Cc4cccc(F)c4)cc3[C@H]21 | 0 | 64 | 0 | - | 0
COc1ccc(S(=O)(=O)Nc2cccc3c2O[C@H](CN(C)C(=O)Nc2ccc(F)cc2)[C@H](C)CN([C@@H](C)CO)C3=O)cc1 | 130 | 0 | 0 | - | 0
COc1ccccc1C(=O)N1CCC(C(=O)c2ccc(F)cc2)CC1 | 84 | - | 0 | 0 | 0
COc1cc2c(cc1OC)CN(C(=O)CCOc1ccccc1)CC2 | 0 | 0 | - | 0 | -
C[C@@H]1CCCCO[C@H](CN(C)C(=O)NC2CCCCC2)[C@H](C)CN([C@H](C)CO)C(=O)c2cc(NC(=O)Nc3ccc(C(F)(F)F)cc3)ccc2O1 | - | 31 | 0 | - | 0
COc1ccc2c3c(n(C)c2c1)[C@H](CO)N(CC1CC1)CC31CN(C(=O)Nc2ccccc2)C1 | - | 23 | - | - | -
COCC(=O)N1CCCCN2[C@H](CO)[C@H](c3ccc(C#Cc4ccc(OC)cc4)cc3)[C@@H]2C1 | - | 39 | 0 | - | 0
C[C@@H]1CN([C@H](C)CO)C(=O)c2cc(C#Cc3ccccc3)cnc2O[C@H]1CN(C)C(=O)CCN1CCCCC1 | 0 | 25.9 | 0 | - | 0
C[C@@H]1CN([C@H](C)CO)C(=O)Cc2cc(NC(=O)CCCCCC(=O)Nc3ccccc3N)ccc2O[C@@H]1CN(C)Cc1ccc(C(F)(F)F)cc1 | 0 | 81 | 0 | - | 0
COCCNC(=O)C1(S(=O)(=O)c2ccccc2)CC=CC1 | 0 | 0 | 0 | 0 | 0
CC(=O)N(C)C[C@@H]1Oc2ncc(C#CC(C)(C)O)cc2C(=O)N([C@@H](C)CO)C[C@H]1C | 0 | 20 | 0 | - | 0
CCn1c(C)c(C(C)=O)c(N2CCCCC2)nc1=S | 79.0 | - | 0 | 0 | 0
Cc1ccn2c(=O)nc(SCC(=O)N3CCCc4ccccc43)nc2c1 | 0 | 0 | - | 0 | -
Cc1noc(C)c1NC(=O)Nc1ccc2c(c1)C(=O)N([C@@H](C)CO)C[C@@H](C)[C@H](CN(C)C(=O)Nc1c(C)noc1C)OCCCC[C@@H](C)O2 | - | 30 | 0 | - | 0
COc1ccc2c3c([nH]c2c1)[C@@H](CO)N(C)CC31CN(C(=O)C2CC2)C1 | - | 0 | - | - | 0
CCCN(C)C[C@H]1Oc2cc(C#Cc3cccc(F)c3)ccc2S(=O)(=O)N([C@H](C)CO)C[C@@H]1C | 0 | 0 | 0 | - | 0
COc1ccccc1NC(=O)Nc1nc(CC(=O)N2CCN(c3ccc(F)cc3)CC2)cs1 | 0 | 39.8 | 0 | 0 | 0
COc1cccc(C#Cc2ccc([C@H]3[C@@H](CO)N4C(=O)CN(S(=O)(=O)c5ccccc5C)C[C@H]34)cc2)c1 | - | 0 | - | - | 0
C[C@H](CO)N1C[C@H](C)[C@@H](CN(C)S(=O)(=O)c2ccccc2)Oc2ccc(NS(=O)(=O)c3ccc(F)cc3)cc2CC1=O | 0 | 0 | 0 | - | 0
SMILES | Statin myotox sup | DENV2 CPE | miR-122 sensor | PvdQ inh | PGC1a acetyl inh
C[C@H]1CN([C@@H](C)CO)C(=O)c2cc(NC(=O)C3CC3)ccc2O[C@@H]1CN(C)C(=O)Nc1ccc2c(c1)OCO2 | 0 | 0 | 0 | - | -
CCn1c(SCC(=O)N2CCCC2)nnc1-c1ccc(N)cc1 | 124 | - | 0 | 0 | 0
Cn1cccc1C(=O)C(=O)Nc1ccc(Cl)cc1 | 93 | - | 0 | 0 | 0
CCCN1C[C@H](C)[C@H](OC)CN(C)C(=O)c2ccc(NC(=O)c3ccccc3)cc2OC[C@H]1C | 0 | 0 | 0 | - | 0
Cc1cc(C(=O)Nc2cccc3c2O[C@H](CN(C)Cc2ccncc2)[C@@H](C)CN([C@H](C)CO)C3=O)n(C)n1 | 0 | 0 | 0 | - | 0
C[C@@H]1CN([C@H](C)CO)C(=O)c2cccc(NS(=O)(=O)c3ccc(F)cc3)c2O[C@@H]1CN(C)C(=O)Nc1ccccc1 | 0 | 0 | 0 | - | 0
C[C@@H]1CN([C@H](C)CO)C(=O)Cc2cc(NS(=O)(=O)c3ccc(F)cc3)ccc2O[C@@H]1CN(C)S(=O)(=O)c1ccccc1 | 0 | 0 | 0 | - | 0
O=C(CC(F)(F)F)N1C[C@@H]2[C@H](c3ccccc31)[C@H](CO)N2C(=O)Cc1cccnc1 | 0 | 0 | 0 | - | 0
CCNS(=O)(=O)c1cc(Br)ccc1OC | 0 | - | 248 | 0 | 0
C[C@H](CO)N1C[C@H](C)[C@@H](CN(C)Cc2ccc3c(c2)OCO3)OCCCC[C@H](C)Oc2ccc(N(C)C)cc2C1=O | - | 124 | - | - | 0
COC(=O)C1=C(C)NC(=O)CC1c1ccc(C(=O)OC)cc1 (centres undefined) | 0 | - | 0 | 0 | 0
Cc1cc(Cl)c(S(=O)(=O)NCc2ccncc2)cc1OCC(N)=O | 129 | - | 0 | 0 | 0
CC(C)NC(=O)Nc1ccc2c(c1)CC(=O)N([C@@H](C)CO)C[C@H](C)[C@@H](CN(C)S(=O)(=O)c1cn(C)cn1)O2 | 0 | 0 | 0 | - | 0
COc1ccc2c3c(n(C)c2c1)[C@H](CO)N(Cc1ccccc1F)CC31CCN(C(C)=O)CC1 | - | 93 | - | - | 0
CC(C)(C)c1ccc(NC(=S)NCCc2ccccn2)cc1 | - | 0 | - | 0 | 0

Source: PubChem (Broad Institute)
